# BAZ2B block: qHTS Assay for Inhibitors of BAZ2B. Potency, µM (titrated, usually from 114 µM), inactives show at the top dose activity change, negative = inhibition, hits mostly inhibitors. hit rate 4.4% among 360,000. AlphaScreen BAZ2B-H3K14Ac peptide displacement. Bromodomain adjacent to zinc finger domain protein 2B (Homo sapiens), Q9UIF8; further: on the % scale 0 is the no-effect control and ±100 the full control effect; nearly all actives have a fitted effect of over 60% in size
#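 BAZ2B 50 nM plus b-H3(5-23)K14Ac 50 nM, PBS pH 7.4/0.01% Tween-20, 30 min RT; compound added (max 110 uM), 30 min RT; streptavidin donor/Ni-chelate acceptor beads 10 ug/mL final, 20 min dark; AlphaScreen read.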
# HP1b chromo inh: HTS for Inhibitors of HP1-beta Chromodomain Interactions with Methylated Histone Tails. Chromobox protein homolog 1 (Homo sapiens), P83916. AlphaScreen HP1-beta / biotin-H3K9me3 peptide binding. Potency, µM (top dose mostly 114 µM), for inactives: top-dose activity change, negative = inhibition, usual class: inhibitors. hit rate 0.56% among 390,000. AID 540317, 2011; further: nearly all actives have a fitted effect of over 70% in size
#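 Compound inhibition of the preformed complex between 50 nM HP1-beta and 50 nM biotinylated H3K9me3 peptide was read by AlphaScreen. Buffer was PBS pH 7.4 with 0.01% Tween-20. Incubations ran 30 min at room temperature, with 10 ug/mL donor/acceptor beads.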
# G9a inh: qHTS Assay for Inhibitors of Histone Lysine Methyltransferase G9a. Potency, µM (titrated, usually from 102 µM), inactives show top-dose activity, negative = inhibition, most hits filed as inhibitors. Histone-lysine N-methyltransferase EHMT2 (Homo sapiens), Q96KQ7. hit rate 8.8% among 350,000. AID 504332, 2011. G9a H3K9 monomethylation, AlphaScreen, 2 h; further: on the % scale 0 is the no-effect control and ±100 the full control effect; nearly all actives have a fitted effect of over 75% in size
#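 Enzyme 20 nM + cpd, 15 min RT; add b-H3K9 pep 500 nM / SAM 20 uM; 2 h RT; anti-H3K9me1 Ab 0.5 ug/mL + SA donor / anti-rabbit acceptor beads 20 ug/mL each, 10 min; AlphaScreen read.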
# TDP1 inh: qHTS Assay for Inhibitors of Tyrosyl-DNA Phosphodiesterase (TDP1); Tyrosyl-DNA phosphodiesterase 1 (Homo sapiens), Q9NUW8; recombinant TDP1, AlphaScreen DNA substrate cleavage; Potency, µM (doses to about 130 µM), for inactives: at the highest dose activity change, negative = inhibition, hits mostly inhibitors; AID 485290, 2010; hit rate 0.28% among 350,000; further: on the % scale 0 is the no-effect control and ±100 the full control effect; nearly all actives have a fitted effect of over 40% in size
#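 Enzyme-compound mixtures sat 15 min at room temperature, followed by a 5 min reaction with 15 nM final substrate and 10 min with AlphaScreen beads. Recombinant human Tdp1 was used at 1 nM final.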
# Sfp inh: qHTS Assay for Inhibitors of Bacillus subtilis Sfp phosphopantetheinyl transferase (PPTase). hit rate 3.5% among 310,000. 4'-phosphopantetheinyl transferase ffp (Bacillus subtilis), Q9F4F7. Potency, µM, without a hit: largest response in the series, negative = inhibition, hits mostly inhibitors. Biochemical Sfp PPTase activity, qHTS. AID 1490, 2009;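 further: the enzyme is Sfp with the accession as filed and its product quenches rhodamine fluorescence; 0% = enzyme reaction without inhibitor and -100% = no enzyme wells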
#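 Compounds were incubated with enzyme (final 15 nM) for 15 min at room temperature before substrate addition started the reaction. Fluorescence at 525 nm excitation, 598 nm emission was recorded immediately and after 30 minutes.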
# JMJD2A Tudor: qHTS Assay for Inhibitors of JMJD2A-Tudor Domain | Lysine-specific demethylase 4A (Homo sapiens), O75164 | AlphaScreen JMJD2A-Tudor / H3K4me3 peptide binding | Potency, µM (highest dose often 114 µM), for inactives: at the top dose activity change, negative = inhibition, usual class: inhibitors | hit rate 4.4% among 390,000 | AID 504339, 2011; further: on the % scale 0 is the no-effect control and ±100 the full control effect; nearly all actives have a fitted effect of over 50% in size
# Target sequence (O75164 whole entry, looked up, the tested form may be a part): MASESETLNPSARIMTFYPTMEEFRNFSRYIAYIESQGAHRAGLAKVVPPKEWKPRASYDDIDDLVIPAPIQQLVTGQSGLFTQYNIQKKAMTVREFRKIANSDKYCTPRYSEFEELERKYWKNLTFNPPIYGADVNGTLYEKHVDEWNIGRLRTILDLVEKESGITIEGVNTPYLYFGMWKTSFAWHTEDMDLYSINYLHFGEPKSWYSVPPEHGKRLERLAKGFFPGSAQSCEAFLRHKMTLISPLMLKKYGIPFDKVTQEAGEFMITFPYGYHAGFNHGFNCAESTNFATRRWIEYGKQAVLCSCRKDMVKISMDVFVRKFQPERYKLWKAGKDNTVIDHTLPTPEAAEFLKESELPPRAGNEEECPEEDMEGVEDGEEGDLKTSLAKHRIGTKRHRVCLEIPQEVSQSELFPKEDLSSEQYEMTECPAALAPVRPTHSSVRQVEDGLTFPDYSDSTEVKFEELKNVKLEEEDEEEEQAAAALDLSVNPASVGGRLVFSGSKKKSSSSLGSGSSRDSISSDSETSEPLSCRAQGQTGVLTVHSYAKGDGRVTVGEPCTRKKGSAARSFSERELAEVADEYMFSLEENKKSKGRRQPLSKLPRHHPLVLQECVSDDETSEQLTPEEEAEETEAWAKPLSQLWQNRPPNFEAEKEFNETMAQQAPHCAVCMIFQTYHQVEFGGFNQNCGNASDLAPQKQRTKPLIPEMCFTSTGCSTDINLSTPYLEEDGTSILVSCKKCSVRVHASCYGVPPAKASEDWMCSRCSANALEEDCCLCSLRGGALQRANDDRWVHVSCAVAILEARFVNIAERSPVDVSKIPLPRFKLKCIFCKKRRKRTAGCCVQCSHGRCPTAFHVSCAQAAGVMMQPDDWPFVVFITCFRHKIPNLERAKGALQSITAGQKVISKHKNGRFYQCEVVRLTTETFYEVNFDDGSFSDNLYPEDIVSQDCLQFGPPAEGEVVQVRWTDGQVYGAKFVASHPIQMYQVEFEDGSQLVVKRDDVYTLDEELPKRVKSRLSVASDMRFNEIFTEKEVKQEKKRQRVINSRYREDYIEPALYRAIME
# An asterisk follows results filed as active; ? = inconclusive; / = no result given; [ ] = dose if it differs, or a comment. Shown are actives, neighbours in structure and some others; about 12% of the full set was active somewhere. The call rests on the fitted dose curve; in most records, active means well fitted curve in the direction sought with a large enough effect; inconclusive means small, poorly fitted or top-dose-only effect, or another doubt; inactive means no such curve, though single readings can be large; an effect the other way counts as inactive or inconclusive. Potency means the concentration at half of the fitted maximal effect.
SMILES,BAZ2B block,HP1b chromo inh,G9a inh,TDP1 inh,Sfp inh,JMJD2A Tudor
COc1ccc(NS(=O)(=O)c2cc(NC(=O)C3CCCO3)ccc2N2CCCC2)cc1 (stereo unspecified),-23%,28%,25µM*,5%,5%,-23%
CCOc1ccccc1OCCC(=O)OCC(=O)Nc1c(C)nn(-c2ccccc2)c1C,7%,29%,56µM*,-9%[0.505 µM],/,-12%
O=C(Nc1ccc(Cl)cc1)[C@@H]1[C@@H]2C(=O)N(c3ccc(Cl)cc3Cl)C(=O)[C@@H]2[C@H]2C=CC=NN21,?,/,?,10%,-10%,/
CN1CCN(C(=O)C2CCCN(S(=O)(=O)c3ccc(Br)cc3)C2)CC1 (stereo unspecified),-2%,10%,?,4%,15%,-5%
COc1ccc(N(CC(=O)NCCc2ccccc2)C(=O)CCC(=O)Nc2nccs2)c(OC)c1,-2%,-3%,0%,4%[0.0935 µM],5%,-22%
COCCNC(=S)N(CCc1c(C)[nH]c2ccc(C)cc12)Cc1ccco1,35µM*,-15%,45µM*,8%,10%,?
COc1ccc(C2c3c(nc(CCc4ccccc4)[nH]c3=O)Oc3ccc4ccccc4c32)cc1OC (stereo unspecified),/,/,/,1%,/,-18%
Cc1cccc(C)c1-n1ncc(C(=O)Nc2ccc3c(c2)OCO3)c1C1CCN(C(=O)OC(C)(C)C)CC1,-37%[57.1 µM],-9%,?,7%,/,?
COC(=O)[C@@]1(Cc2ccc(OC)cc2)[C@H]2c3cc(C(=O)N4CCCC4)n(Cc4ccc(OC)c(OC)c4)c3C[C@H]2CN1C(=O)c1ccccc1,?,/,45µM*,9%,-7%,/
CC(C)=CCc1c2c(c3occ(-c4ccc(O)c(O)c4)c(=O)c3c1O)C=CC(C)(C)O2,/,?,/,9%[56.1 µM],37%,22µM*
C[C@@H](C[C@H](N)C(=O)O)C(=O)O,/,/,/,4%,79µM*,/
CC(Oc1ccc(F)cc1)C(=O)Nc1ccccc1C(=O)N1CCCCC1 (stereo unspecified),2%,40%,17%[59 µM],-1%,/,8%
Cc1c(C)n(C)c2ccc(C(=O)NCCCN(C)C3CCCCC3)cc12,25µM*,1%,50µM*,12%,-14%,?
COc1cc(CC(=O)N(c2ccccc2)c2nc(C)cs2)cc(OC)c1OC,-21%,22%,-45%,-1%,-4%,-20%
C=C1C[C@@]23CC[C@H]4[C@@](C)(CCC[C@@]4(C)C(=O)OC4OC(CO)C(O)C(O)C4O)[C@@H]2CC[C@]1(OC1OC(CO)C(O)C(O)C1OC1OC(CO)C(O)C(O)C1O)C3 (stereo partly specified),/,/,-5%[59 µM],/,/,/
O=C(COC(=O)c1ccc2c(c1)C(=O)N(Cc1ccco1)C2=O)NCC(F)(F)F,5%,3%,-6%,-2%,-5%,-9%
COc1ccccc1CNC(=O)c1cccs1,0%,11%,2%[59 µM],-1%,11%,-14%[57.1 µM]
Cc1ccc(-n2c(C)cc(C(=O)NS(=O)(=O)c3ccc(C)cc3)c2C)cc1,?,2%,50µM*,7%,-3%,-29%
Cc1nc(CN(C)c2ncnc3cc(-c4ccc5c(c4)OCO5)ccc23)cs1,/,/,/,0%,/,89µM*
Cc1[nH]c2ccccc2c1/C=N/Nc1nc2ccccc2[nH]1,28µM*,?,40µM*,-8%,11%,45µM*
CCOC(=O)c1cccc(NC(=O)c2ccc3c(c2)C(=O)N(CC2CCCO2)C3=O)c1 (stereo unspecified),-8%,13%,14%,3%,-16%,-23%
CCc1ccccc1N(CC)C(=O)Cn1nc(Cc2ccncc2)c2ccccc2c1=O,-16%,34%,-28%[59 µM],6%,/,-22%
CCOC(=O)CCN1C(=O)[C@H]2[C@H]3[C@H](O)[C@H](O)C/C(=N/NC(=O)OCc4ccccc4)[C@@H]3CC[C@@H]2C1=O,/,/,/,7%[21 µM],25%,/
CC1=C(C(N)=O)C(c2cccc(F)c2)n2nc(SCc3ccccc3)nc2N1 (stereo unspecified),3%,18%,3%[59 µM],-5%,/,-1%
CCN(CC)c1ccc(CNS(=O)(=O)c2cc3c(cc2C)NC(=O)CO3)cc1,-36%,8%[57 µM],14µM*,3%,/,?
SMILES,BAZ2B block,HP1b chromo inh,G9a inh,TDP1 inh,Sfp inh,JMJD2A Tudor
COc1cccc(C(=O)/C=C2\NCCc3cc(OC)c(OC)cc32)c1,?,-20%,50µM*,/,3%,?
Cc1ccc(C)c(N2CCN(C(=O)c3cc4c(=O)n(Cc5ccco5)ccc4nc3C)CC2)c1,?,-13%,-36%[59 µM],10%,/,?
O=C(Nc1ccccn1)Nc1cccs1,?,17%,56µM*,-1%,50µM*,-18%
CCC1CCCCN1C(=O)c1ccc(OC2CCN(Cc3ccccn3)CC2)cc1 (stereo unspecified),-24%,19%,18%,2%,4%,-21%
COCCN1C(=O)C(=O)/C(=C(/O)c2ccc(S(=O)(=O)N3CCCCC3)cc2)C1c1ccc(OC)cc1 (stereo unspecified),-4%[57.1 µM],48%,71µM*,4%,0%,-30%
O=C(NOCc1ccccc1)c1coc(-c2ccccc2)n1,/,39%,/,/,/,-9%
CCn1c(SCCN2CCCCC2)nc2c1c(=O)n(C)c(=O)n2C,/,71µM*,/,/,/,-25%
Cc1ccc(NC(=S)Nn2cnnc2)cc1,?,-17%,2.8µM*,-5%,8.9µM*,?
C=CCNC(=S)N/N=C/c1ccc(-c2ccc(Cl)cc2Cl)o1,/,38%,/,/,/,13%
O=C(N/N=C\c1ccccn1)c1ccccc1O,-1%,32%,43%,3%,?,?
Cc1ccc(-n2c(-c3ccccc3)n[nH]c2=S)cc1,?,-23%,0.89µM*,1%,79µM*,2.2µM*
COc1cc(/C=N/NC(=O)c2ccc3c(c2)OCO3)ccc1O,-5%,59%,?,2%,11%,1%
CN1CCc2c(sc3c2c(=O)n(-c2ccccc2)c2n[nH]c(=S)n32)C1,-5%,34%,5µM*,?,40µM*,40µM*
Nc1nnnn1/N=C/c1ccc(F)cc1,-5%,44%,32%,/,-1%,-13%

# Screening data: PubChem BioAssay, National Center for Advancing Translational Sciences (NCATS)
